Results: PubChem BioAssay (NCI)
Compounds without any hit were thinned out: in the full panel of roughly 79,000, 15% have a hit. Unmarked numbers belong to inactive results. Calls of active or inactive are those of the source. Cut-off read from the data, not from the text of the source: active = growth inhibition above about 70%; inactive = the rest.

Tests used:
[1] = NCI Yeast Anticancer Drug Screen. Data for the rad50 strain (AID 155);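 note: 0% = growth of vehicle-only cultures of the same strain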; settings: S. cerevisiae rad50 strain growth inhibition, hits give high values
In short: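 A DNA repair-deficient yeast mutant serves as the test organism; compound-induced growth inhibition is calculated against vehicle-treated cells.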

[2] = NCI Yeast Anticancer Drug Screen. Data for the mec2-1 strain (AID 157); settings: S. cerevisiae mec2-1 strain, hits give high values
In short: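 Strain: mec2-1 (DNA repair/cell cycle alteration). Compound exposure, then growth measured; inhibition expressed relative to vehicle.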

[3] = NCI Yeast Anticancer Drug Screen. Data for the sgs1 mgt1 strain (AID 161);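 note: 0% = growth of cultures given vehicle only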; settings: S. cerevisiae sgs1 mgt1 strain, hits give high values
In short: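 Inhibition of yeast growth, normalised to vehicle-treated controls, is reported for a strain bearing genetic alterations in DNA damage repair.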

[4] = NCI Yeast Anticancer Drug Screen. Data for the cln2 rad14 strain (AID 165);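 note: 0% = growth equal to vehicle treated cultures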; settings: S. cerevisiae cln2 rad14 strain, hits give high values
In short: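 Compounds are applied to the cln2 rad14 yeast strain, and growth is then compared with that of vehicle-treated cultures to give inhibition.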

[5] = NCI Yeast Anticancer Drug Screen. Data for the bub3 strain (AID 167); settings: S. cerevisiae bub3 mutant strain, hits give high values
In short: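 Inhibition values come from growth of compound-treated mutant yeast normalised to vehicle-treated controls.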

[6] = NCI Yeast Anticancer Drug Screen. Data for the mlh1 rad18 strain (AID 175); settings: S. cerevisiae mlh1 rad18 strain growth inhibition, hits give high values
In short: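 Read-out is yeast growth inhibition, calculated against vehicle-only controls. The compound was applied to a strain engineered with DNA damage repair alterations.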

[7] = at 5.0 µM (retest, dose inferred, filed as 0.5)
[8] = at 50.0 µM (retest, dose inferred, filed as 5.0)

SMILES	growth inhibition [1, 7] [%]	growth inhibition [1, 8]	growth inhibition ([1]; at 50.0 µM)	growth inhibition [2, 7]	growth inhibition [2, 8]	growth inhibition ([2]; at 50.0 µM)	growth inhibition [3, 7]	growth inhibition [3, 8]	growth inhibition ([3]; at 50.0 µM)	growth inhibition [4, 7]	growth inhibition [4, 8]	growth inhibition ([4]; at 50.0 µM)	growth inhibition [5, 7]	growth inhibition [5, 8]	growth inhibition ([5]; at 50.0 µM)	growth inhibition [6, 7]	growth inhibition [6, 8]	growth inhibition ([6]; at 50.0 µM)
CCCCN(C)C(=S)N/N=C(\C)c1ccccn1	56	99% (active)	99.5% (active)	73% (active)	100% (active)	99.8% (active)	97% (active)	99% (active)	99.7% (active)	95% (active)	98% (active)	99.5% (active)	92% (active)	99% (active)	99.5% (active)	98% (active)	99% (active)	99.7% (active)
CSc1nc(=S)c2[nH]c(C)nc2[nH]1	0	4%	93.3% (active)	-2%	-3%	99.6% (active)	0%	1%	99.2% (active)	-3%	6%	98.5% (active)	-1%	-6%	99.6% (active)	1%	3%	97.5% (active)
Cc1cc(Br)c(N2C3=C(CC4=C2CCCC4=O)C(=O)CCC3)c(Br)c1	17	90% (active)	96.8% (active)	7%	89% (active)	97.8% (active)	-3%	80% (active)	97.8% (active)	10%	94% (active)	93.5% (active)	-10%	95% (active)	98.2% (active)	16%	97% (active)	97.8% (active)
COC1/C=C/OC2(C)Oc3c(C)c(OC(C)=O)c4c(c3C2=O)C(=O)C=C(NC(=O)/C(C)=C\C=C\C(C)C(O)C(C)C(O)C(C)C(OC(C)=O)C1C)C4=O (configuration not stated)	6	70% (active)	53.4%	-44%	87% (active)	50%	1%	52%	6%	3%	96% (active)	69.8%	0%	85% (active)	42.6%	5%	90% (active)	46.5%
COc1cccc(C2c3cc4c(cc3OC(NNS(=O)(=O)c3ccc(C)cc3)C2C)OCO4)c1O (configuration not stated)	-7	94% (active)	75.4% (active)	-10%	81% (active)	85.6% (active)	-4%	95% (active)	92.2% (active)	9%	88% (active)	87.2% (active)	-20%	92% (active)	54%	6%	94% (active)	85.5% (active)
O=C(Nc1ccc(S(=O)(=O)NC2CCCCC2)cc1)OC1CCCCC1	14	95% (active)	92.9% (active)	30%	98% (active)	93.4% (active)	66%	92% (active)	94.3% (active)	-10%	93% (active)	93.7% (active)	10%	95% (active)	92.3% (active)	11%	95% (active)	94% (active)
CCN(CC)CCNc1ccc2nnn3c4ccc([N+](=O)[O-])cc4c(=O)c1c23	16	35%	66.5%	1%	12%	26%	5%	15%	66%	24%	27%	36.2%	9%	35%	37.9%	11%	30%	76% (active)
O=C(Nc1ccccc1)Oc1c(Cl)c(Cl)c(Cl)c(Cl)c1Cl	19	98% (active)	58.4%	13%	99% (active)	45.8%	26%	99% (active)	55.7%	3%	99% (active)	-20.8%	-2%	99% (active)	54.4%	6%	98% (active)	68.7%
C[C@H](CCC(=O)O)[C@H]1CC[C@H]2[C@@H]3[C@@H](O)C[C@@H]4C[C@H](O)CC[C@]4(C)[C@H]3CC[C@]12C	14	97% (active)	79.9% (active)	7%	96% (active)	99% (active)	19%	99% (active)	81.3% (active)	-1%	97% (active)	76.5% (active)	21%	99% (active)	98.5% (active)	12%	99% (active)	88.7% (active)
